High-throughput results: PubChem, National Center for Advancing Translational Sciences (NCATS)
VDR inh: Inhibitors of the vitamin D receptor (VDR): qHTS | Vitamin D3 receptor (Homo sapiens), P11473 | VDR-SRC2-3 peptide fluorescence polarization, 2 h | Potency, µM, hits mostly inhibitors | actives 0.93% (n = 400,000) | AID 504847, 2011
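Measured by FP: displacement of SRC2-3 coactivator peptide from VDR by library compounds, following a two-hour ambient incubation.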
12-LOX inh: Primary qHTS assay for inhibitors of human arachidonate 12S-lipoxygenase (ALOX12): Round 2. AID 1671190, 2021. Potency, µM (top dose mostly 108 µM), hits mostly inhibitors. purified 12hLO, xylenol orange hydroperoxide absorbance. actives 1.1% (n = 580,000)
Target sequence (P18054 whole entry, looked up): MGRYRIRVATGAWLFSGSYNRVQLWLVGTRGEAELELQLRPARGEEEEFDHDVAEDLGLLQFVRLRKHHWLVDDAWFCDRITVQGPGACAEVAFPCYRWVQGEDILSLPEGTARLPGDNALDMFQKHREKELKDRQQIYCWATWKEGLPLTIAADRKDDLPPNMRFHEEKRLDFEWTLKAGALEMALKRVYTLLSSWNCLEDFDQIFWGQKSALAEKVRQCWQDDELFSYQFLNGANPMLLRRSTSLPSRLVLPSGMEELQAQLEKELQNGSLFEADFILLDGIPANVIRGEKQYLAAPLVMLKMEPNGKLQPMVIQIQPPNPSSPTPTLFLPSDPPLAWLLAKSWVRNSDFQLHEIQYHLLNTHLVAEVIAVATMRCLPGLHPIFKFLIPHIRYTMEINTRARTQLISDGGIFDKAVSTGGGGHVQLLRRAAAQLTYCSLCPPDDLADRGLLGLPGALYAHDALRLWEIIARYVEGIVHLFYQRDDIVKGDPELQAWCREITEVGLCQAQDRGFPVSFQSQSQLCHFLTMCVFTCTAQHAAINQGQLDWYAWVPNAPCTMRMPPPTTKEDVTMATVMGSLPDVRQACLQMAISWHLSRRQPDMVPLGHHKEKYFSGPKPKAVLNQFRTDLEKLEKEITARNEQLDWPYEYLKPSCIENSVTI
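Hydroperoxide product was detected by ferrous iron/xylenol orange as the 573 to 405 nm absorbance ratio. Arachidonic acid at 40 uM (final) was turned over for 30 min at room temperature by 150 nM human 12hLO, pH 7.0 Hepes buffer, after 15 min compound preincubation.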
Glioma ERSR ind: qHTS for Inducers of the Endoplasmic Reticulum Stress Response (ERSR) in Human Glioma: qHTS; U87-MG GRP78 promoter luciferase reporter, 16 h; actives 0.02% (n = 420,000); Potency, µM, hits mostly activators; note: series mostly up to about 76 µM; nearly all actives have a fitted effect of over 35% in size
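Stably transfected U87-MG human glioma cells carrying a GRP78-based luminescent sensor were seeded at 1000 cells/well, pin-dosed with compounds and incubated 16 h. Luciferase reagent was then added, and end-point luminescence was read after 10 min at room temperature.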
Sfp PPTase inh: qHTS Assay for Inhibitors of Bacillus subtilis Sfp phosphopantetheinyl transferase (PPTase) | 4'-phosphopantetheinyl transferase ffp (Bacillus subtilis), Q9F4F7 | Biochemical Sfp PPTase activity, qHTS | Potency, µM, hits mostly inhibitors | actives 3.5% (n = 310,000) | AID 1490, 2009;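 note: the enzyme is Sfp with the accession as filed and its product quenches rhodamine fluorescence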
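Buffer: 50 mM Hepes-Na pH 7.6, 10 mM MgCl2, 0.01% Nonidet P-40, 0.01% BSA. Enzyme 15 nM, pre-exposed to compound 15 min; substrates then added and fluorescence change tracked over 30 min.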
G9a inh: qHTS Assay for Inhibitors of Histone Lysine Methyltransferase G9a. Potency, µM (series often up to 102 µM), hits mostly inhibitors. G9a H3K9 monomethylation, AlphaScreen, 2 h. actives 8.8% (n = 350,000). Histone-lysine N-methyltransferase EHMT2 (Homo sapiens), Q96KQ7; note: nearly all actives have a fitted effect of over 75% in size
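Chemiluminescent proximity detection of H3K9 monomethylation, read after 10 min bead incubation in the dark. Reaction: 20 nM G9a, 500 nM biotin-H3K9 peptide, 20 uM SAM cofactor, 2 h, room temperature, following 15 min enzyme-compound preincubation.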
Of the large screens only hits and unclear results are named; the others gave an inactive call; ! = not confirmed by another sample. The full list was thinned out, with hits kept by preference. Calls come from the whole dose curve; as a rule, active = well fitted curve in the direction sought with a large enough effect; inconclusive = small, poorly fitted or top-dose-only effect, or another doubt; inactive = no such curve, though single readings can be large; an effect the other way counts as inactive or inconclusive.

O=C(/C=C/C(Cl)(Cl)Cl)Nc1ccc(Cl)cc1	12-LOX inh inconclusive (no result: Sfp PPTase inh, G9a inh)
COc1ccccc1CCNC(=O)c1cccc(N2CCCCS2(=O)=O)c1	none (no result: VDR inh, Glioma ERSR ind, Sfp PPTase inh, G9a inh)
CC(=O)Nc1cccc2ncccc12	none
O=C(Nc1nnc(S(=O)(=O)N2CCCCCC2)s1)c1ccc(Br)cc1	VDR inh inconclusive, G9a inh 14µM!
O=[N+]([O-])c1cc([N+](=O)[O-])c(Oc2cc(F)ccc2F)cc1NN1CCCCC1	G9a inh inconclusive
CCCN1C(=O)c2ccccc2NC1c1cc(OC)c(OC)c(OC)c1 (stereo not drawn)	none
C=CCN1C(=O)/C(=c2\sc3nc(=O)c(Cc4ccc(OC)c(OC)c4)nn3c2=O)c2ccccc21	VDR inh 40µM, 12-LOX inh inconclusive, Sfp PPTase inh 16µM (no result: G9a inh)
c1cn2cc(CN3CCOCC3)nc2s1	none
O=C(/C=C/c1ccccc1O)c1ccc(Cl)cc1	VDR inh 35µM, 12-LOX inh inconclusive, G9a inh inconclusive
CN(C)C(=O)c1ccc(-c2nc(N3CCOCC3)c3ccccc3n2)cc1	12-LOX inh 45µM
Cc1ccc(C(=O)NC(C)c2cccc(C(F)(F)F)c2)cn1 (stereo not drawn)	none (no result: VDR inh, Glioma ERSR ind, Sfp PPTase inh, G9a inh)
Cc1ccc2nc(SCc3nc4ccccc4c(=O)[nH]3)[nH]c2c1	VDR inh inconclusive, 12-LOX inh inconclusive, Sfp PPTase inh 45µM, G9a inh 40µM
CC(C)(C)c1ccc(C(=O)Nc2ccccc2)cc1Br	none (no result: VDR inh, Glioma ERSR ind, Sfp PPTase inh, G9a inh)
Cn1c(=O)[nH]c(=O)c2c1nc(SCCc1ccccc1)n2CCc1ccccc1	none (no result: VDR inh, Glioma ERSR ind, Sfp PPTase inh, G9a inh)
Cc1sc(NC(=S)NC(=O)c2ccco2)c(C(N)=O)c1C	Sfp PPTase inh inconclusive, G9a inh 40µM
Cc1cccn2c(=O)c3cc(C(=O)NCCc4ccccc4)c(=N)n(Cc4ccco4)c3nc12	Sfp PPTase inh 32µM
Cc1ccc(-c2nc(Cn3cc(C(F)(F)F)ccc3=O)co2)c(C)c1	none (no result: VDR inh, Glioma ERSR ind, Sfp PPTase inh, G9a inh)
O=C(Nc1ccc(Cl)c(S(=O)(=O)N2CCCC2)c1)c1n[nH]c2ccccc12	none (no result: VDR inh, Glioma ERSR ind, Sfp PPTase inh, G9a inh)
Cc1ccc(NC(=O)N2CCC3(CCNC(=O)CC3)CC2)cc1F	none (no result: VDR inh, Glioma ERSR ind, Sfp PPTase inh, G9a inh)
CN(Cc1ccccc1)c1nc2c(c(=O)[nH]c(=O)n2C)n1C	none
Cc1ccc(S(=O)(=O)N2CCOCC2)cc1NC(=O)CN1CCC(Cc2ccccc2)CC1	Sfp PPTase inh inconclusive, G9a inh 7.9µM
COc1ccc(-n2c(C)cc(/C=N/Nc3nnc(C)n3N)c2C)cc1	VDR inh inconclusive, Sfp PPTase inh 32µM, G9a inh 11µM
COc1cc(/C=C2\C(=O)NN(c3ccc(C)cc3)C2=O)cc([N+](=O)[O-])c1O	VDR inh inconclusive, 12-LOX inh inconclusive, G9a inh 14µM
Nc1c(N=O)c(=O)[nH]c(=O)n1-c1ccccc1	none (no result: Sfp PPTase inh, G9a inh)
CC(C)C(=O)Nc1ccc(C(=O)NNC(=S)NC(=O)c2ccccc2[N+](=O)[O-])cc1	12-LOX inh inconclusive
Nc1c(C(O)(C(F)(F)F)C(F)(F)F)ccc2ccccc12	Sfp PPTase inh 44.7µM
CS(=O)(=O)Nc1cccc(-c2cnc3ccccc3n2)c1	G9a inh 45µM
CC(C)c1ccc(NC2CCCN(C(=O)c3ccoc3)C2)cc1 (stereo not drawn)	G9a inh 45µM
Cc1ccc(CNc2oc(-c3ccccc3C)nc2C#N)cc1	none (no result: VDR inh, Glioma ERSR ind, Sfp PPTase inh, G9a inh)
Cc1ccc2c(c1)c1c3n2CCCN(Cc2ccccc2)C3CCC1 (stereo not drawn)	G9a inh 13µM
CC(=O)O[C@@H]1CC2C(C)(C)C(=O)C=C[C@]2(C)C2CC[C@]3(C)C(=CC[C@H]3C3CO[C@@H](C(C)(C)O)[C@H](O)C3)[C@@]21C (stereo partly drawn)	Sfp PPTase inh 89µM (no result: Glioma ERSR ind, G9a inh)
O=C(CSc1ccc(-c2ccco2)nn1)NCc1ccc(F)cc1	Sfp PPTase inh inconclusive, G9a inh 45µM
